Test results published in PubChem BioAssay.
Active and inactive are the calls of the source.

Experiments:
[1] = system: PRMT1 (protein arginine N-methyltransferase 1); test: PRMT1 binders on small-molecule microarrays, primary screen, biochemical, small-molecule microarray, 635 nm fluorescence (AID 1088); settings: small-molecule microarray binding, higher = more signal;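 note: binding of Prmt1 protein to compounds spotted on small-molecule microarray slides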
[2] = yeast growth modulation, basal conditions, primary screen, YJM789 clinical isolate, OD600, 24 h (AID 1089);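 note: growth of clinical yeast isolate S. cerevisiae YJM 789 seeded 1000 cells per well; test concentration not given here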; settings: S. cerevisiae YJM789 growth, higher = more signal, called active from +8 up or from −8 down
[3] = fission yeast growth modulation, primary screen, strain 972, OD600, 24 h, no modulator (AID 1090);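 note: basal condition with compound alone and no growth modifier present; test concentration not given here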; settings: S. pombe 972 growth, higher = more signal, called active from +8 up or from −8 down
[4] = S. cerevisiae growth modulation with rapamycin, primary screen, strain BY4716, OD600, 96 h (AID 1091); settings: higher = more signal, called active from +8 up or from −8 down; note: test concentration not given here
[5] = target: Torsin-1A-interacting protein 2 (Homo sapiens) (UniProt Q8NFQ8); test: LULL1 binders on small-molecule microarray, primary screen, cell lysate, human LULL1 lysate, 635/667 nm fluorescence (AID 1092); settings: hLULL1 lysate binding, 635 nm fluorescence, higher = more signal;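 note: probe is lysate of COS7 cells overexpressing human LULL1; score merges per-feature 667 nm fluorescence with signal-to-noise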
Chain of Torsin-1A-interacting protein 2 (Homo sapiens) (Q8NFQ8 whole entry, looked up): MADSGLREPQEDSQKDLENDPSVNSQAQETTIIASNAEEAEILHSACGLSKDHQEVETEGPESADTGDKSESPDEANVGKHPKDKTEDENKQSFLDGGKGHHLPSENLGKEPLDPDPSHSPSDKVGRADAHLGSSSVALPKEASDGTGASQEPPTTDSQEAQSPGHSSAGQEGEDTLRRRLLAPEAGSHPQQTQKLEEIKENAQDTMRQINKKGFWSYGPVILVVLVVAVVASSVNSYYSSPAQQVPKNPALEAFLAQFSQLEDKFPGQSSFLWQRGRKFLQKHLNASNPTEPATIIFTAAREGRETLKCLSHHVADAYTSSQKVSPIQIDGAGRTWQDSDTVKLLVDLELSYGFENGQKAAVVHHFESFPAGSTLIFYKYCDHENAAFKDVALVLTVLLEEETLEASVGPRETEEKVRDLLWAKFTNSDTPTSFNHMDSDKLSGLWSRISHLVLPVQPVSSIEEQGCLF

[6] = E. coli growth modulation, two-sided OD650, primary screen, E. coli filamentation project, strain DRC41, 24 h (AID 1093); settings: OD650, 24 h, higher = more signal, called active from +8 up or from −8 down;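 note: MC1000 strain lacking acrAB efflux and sulA so SOS filamentation is blocked; test concentration not given here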
[7] = small-molecule microarray binders of probe aLefty2, primary screen, biochemical, biotinylated probe, 635/667 nm fluorescence (AID 1094); settings: higher = more signal;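 note: score merges spot fluorescence near 667 nm with spot signal-to-noise ratio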
[8] = system: Noggin (protein binding on small-molecule microarray); test: Noggin binders on small-molecule microarray, primary screen, biochemical, 635/667 nm fluorescence (AID 1095); settings: 635 nm fluorescence, higher = more signal;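 note: score merges 667 nm feature fluorescence with signal to noise over triplicate slides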
[9] = target: Neurogenic locus notch homolog protein 3 (Homo sapiens) (UniProt Q9UM47); test: NOTCH3 binders on small-molecule microarray, primary screen, biochemical, 635/667 nm fluorescence (AID 1096); settings: NOTCH3 binding, 635 nm fluorescence, higher = more signal
Chain of Neurogenic locus notch homolog protein 3 (Homo sapiens) (Q9UM47 whole entry, looked up): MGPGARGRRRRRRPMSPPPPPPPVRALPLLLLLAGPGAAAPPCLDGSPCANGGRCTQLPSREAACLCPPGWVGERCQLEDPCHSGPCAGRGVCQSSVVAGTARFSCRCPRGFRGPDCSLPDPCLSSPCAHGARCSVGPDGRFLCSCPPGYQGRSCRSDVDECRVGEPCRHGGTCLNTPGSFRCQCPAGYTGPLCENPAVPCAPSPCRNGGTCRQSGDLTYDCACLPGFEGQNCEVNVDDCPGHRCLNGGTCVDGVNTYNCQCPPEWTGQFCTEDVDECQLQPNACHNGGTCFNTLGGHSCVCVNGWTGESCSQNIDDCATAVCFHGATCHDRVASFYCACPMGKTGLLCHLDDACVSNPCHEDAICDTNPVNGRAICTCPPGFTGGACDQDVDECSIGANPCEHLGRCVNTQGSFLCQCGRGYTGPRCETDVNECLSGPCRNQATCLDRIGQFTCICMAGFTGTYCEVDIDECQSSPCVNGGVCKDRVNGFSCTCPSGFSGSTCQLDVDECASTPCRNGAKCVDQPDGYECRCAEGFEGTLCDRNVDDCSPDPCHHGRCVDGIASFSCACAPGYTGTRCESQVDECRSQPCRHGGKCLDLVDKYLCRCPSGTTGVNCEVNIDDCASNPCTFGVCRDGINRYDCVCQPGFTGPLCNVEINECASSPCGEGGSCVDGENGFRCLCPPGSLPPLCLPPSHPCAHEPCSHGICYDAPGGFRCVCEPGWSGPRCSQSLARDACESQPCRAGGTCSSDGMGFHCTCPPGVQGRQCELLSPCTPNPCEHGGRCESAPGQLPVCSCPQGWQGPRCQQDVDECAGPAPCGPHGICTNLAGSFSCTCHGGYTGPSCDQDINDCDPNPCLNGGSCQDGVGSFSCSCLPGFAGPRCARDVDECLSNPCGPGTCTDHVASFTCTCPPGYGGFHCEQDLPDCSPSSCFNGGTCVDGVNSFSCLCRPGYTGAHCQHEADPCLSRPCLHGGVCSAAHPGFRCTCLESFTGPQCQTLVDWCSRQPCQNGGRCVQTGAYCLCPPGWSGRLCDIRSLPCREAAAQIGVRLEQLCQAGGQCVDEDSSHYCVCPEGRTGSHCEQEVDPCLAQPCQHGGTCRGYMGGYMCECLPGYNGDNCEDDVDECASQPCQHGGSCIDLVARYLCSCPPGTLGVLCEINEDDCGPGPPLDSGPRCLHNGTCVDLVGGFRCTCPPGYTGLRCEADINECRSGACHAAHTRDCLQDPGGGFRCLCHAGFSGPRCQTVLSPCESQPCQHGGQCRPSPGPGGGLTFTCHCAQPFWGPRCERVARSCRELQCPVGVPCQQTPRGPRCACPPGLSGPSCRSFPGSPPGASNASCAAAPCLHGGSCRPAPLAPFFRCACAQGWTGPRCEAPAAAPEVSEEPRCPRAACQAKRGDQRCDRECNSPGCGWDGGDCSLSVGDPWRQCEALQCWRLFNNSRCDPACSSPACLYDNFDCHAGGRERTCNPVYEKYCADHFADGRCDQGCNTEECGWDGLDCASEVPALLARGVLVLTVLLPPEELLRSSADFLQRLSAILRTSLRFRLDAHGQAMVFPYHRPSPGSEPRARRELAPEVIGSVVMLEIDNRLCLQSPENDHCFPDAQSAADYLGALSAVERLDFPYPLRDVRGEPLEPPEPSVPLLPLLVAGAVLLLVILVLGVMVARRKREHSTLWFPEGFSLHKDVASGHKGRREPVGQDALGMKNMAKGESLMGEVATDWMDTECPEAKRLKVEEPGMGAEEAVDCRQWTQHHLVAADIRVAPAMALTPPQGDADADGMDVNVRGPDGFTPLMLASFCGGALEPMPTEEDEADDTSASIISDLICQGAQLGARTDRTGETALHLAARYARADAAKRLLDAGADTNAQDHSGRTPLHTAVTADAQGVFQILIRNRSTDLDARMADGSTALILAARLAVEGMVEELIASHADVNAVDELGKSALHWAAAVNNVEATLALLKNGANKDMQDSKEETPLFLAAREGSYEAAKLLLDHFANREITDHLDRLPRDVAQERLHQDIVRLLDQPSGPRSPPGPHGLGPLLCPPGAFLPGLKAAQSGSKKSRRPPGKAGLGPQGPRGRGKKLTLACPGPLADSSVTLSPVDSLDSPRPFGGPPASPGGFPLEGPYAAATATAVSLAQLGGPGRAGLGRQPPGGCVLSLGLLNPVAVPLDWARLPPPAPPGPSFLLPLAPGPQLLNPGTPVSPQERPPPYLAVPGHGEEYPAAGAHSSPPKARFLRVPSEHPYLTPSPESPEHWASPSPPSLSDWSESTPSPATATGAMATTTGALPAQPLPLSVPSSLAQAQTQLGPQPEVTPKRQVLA

[10] = small-molecule microarray binders of probe aEGFR, primary screen, biochemical, biotinylated probe, 635/667 nm fluorescence (AID 1097); settings: higher = more signal;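 note: probe is a biotinylated anti-EGFR antibody binding compounds printed on slides; score combines fluorescence near 667 nm and signal to noise of each spot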

| SMILES | composite z-score [1] | z-score [2] | z-score [3] | z-score [4] | composite z-score [5] | z-score [6] | composite z-score [7] | composite z-score [8] | composite z-score [9] | composite z-score [10] |
| --- | --- | --- | --- | --- | --- | --- | --- | --- | --- | --- |
| C=CC[C@@]1(C(=O)N2CCCCC2)N=C(c2ccc(OCCCO)cc2)O[C@@H]1c1ccccc1CN=[N+]=[N-] | 1.55 | -1.87 (inactive) | 0.0315 (inactive) | 0.819 (inactive) | 3.67 | 0.912 (inactive) | 0.178 | 0.648 | 1.08 | 0.0528 |
| CC(C)N1CC=CC23O[C@@H]4C=CCOC(=O)[C@@H]4[C@H]2C(=O)N(CCCCCO)[C@@H]3C1=O (stereo not given in full) | 0.637 | -1.04 (inactive) | -0.288 (inactive) | -2.25 (inactive) | 2.64 | 3.13 (inactive) | -0.137 | -0.325 | -0.107 | -0.111 |
| COc1ccc([Si](C)(C)[C@H]2[C@H](CCn3cc([C@H](O)c4ccccc4)nn3)O[C@@]3(C(=O)N(C)c4ccccc43)[C@@H]2C)cc1 | -0.133 | -2.61 (inactive) | 0.644 (inactive) | -0.254 (inactive) | 0.446 | 0.271 (inactive) | -0.0317 | 0.176 | 0.133 | -0.171 |
| O=C1O[C@@H](c2ccccc2)[C@@H](c2ccccc2)N2[C@@H](c3ccc(OCCO)cc3)[C@]3(C(=O)Nc4ccc(C#CCCO)cc43)[C@@H](C(=O)NC[C@H](O)c3ccccc3)[C@H]12 | 1.54 | 2.55 (inactive) | 1.19 (inactive) | 4.63 (inactive) | 2.71 | 0.695 (inactive) | 0.409 | 1.25 | 0.667 | 0.258 |
| O=C1OCCC=C[C@H]2OC34C=CCN(CCN5CCOCC5)C(=O)[C@H]3N(CCCCCO)C(=O)[C@@H]4C12 (stereo not given in full) | 1.48 | -0.776 (inactive) | -0.0455 (inactive) | -0.379 (inactive) | 3.34 | 0.444 (inactive) | -0.138 | 0.0669 | 0.193 | -0.158 |
| COc1cc(OC)c(C(O)C2C=CC3C(=O)NC(=O)C3N2Nc2ccccn2)cc1Br (stereo not given) | 1.49 | -0.0137 (inactive) | -0.289 (inactive) | 0.204 (inactive) | 0.645 | -0.564 (inactive) | 0.0917 | 0.458 | 0.716 | 0.131 |
| O=C1OCCC/C=C\[C@H]2OC34C=CCN(c5ccc6ccccc6c5)C(=O)[C@H]3N(CCCCCO)C(=O)[C@@H]4C12 (stereo not given in full) | -1.23 | -1.56 (inactive) | -1.52 (inactive) | -0.419 (inactive) | -1.77 | -0.72 (inactive) | -0.156 | -0.766 | -0.359 | -0.13 |
| CCOc1ccc(N2C(=O)CSC2c2cccc([N+](=O)[O-])c2)cc1 (stereo not given) | 0.971 | 0.493 (inactive) | 0.527 (inactive) | 0.712 (inactive) | 1.63 | 1.01 (inactive) | -0.0555 | 0.154 | 0.699 | -0.0697 |
| CC(C)CCC[C@@H](C)[C@H]1CC[C@@]2(C)C3=C(CC[C@]12C)[C@@]1(C)CC[C@H](OC(=O)c2ccc(C(F)(F)F)nc2)C(C)(C)C1CC3 (stereo not given in full) | -0.431 | -1.64 (inactive) | -0.769 (inactive) | -0.455 (inactive) | 0.282 | 3.05 (inactive) | -0.233 | 0.52 | 0.483 | -0.1 |
| C=C[C@H](C)[C@@H](OC(=O)Nc1ccc(SC)cc1)c1ccc(O)c2ccccc12 | 1.28 | -24.3 (active) | -20.7 (active) | -1.88 (inactive) | 1.89 | 1.22 (inactive) | -0.0159 | 0.936 | 1.11 | 0.137 |
| COC(=O)[C@@]1(Cc2ccccc2)[C@H]2c3cc(C(=O)N4CCCC4)n(Cc4c(CO)[nH]cc(C)c4=O)c3C[C@H]2CN1C(=O)c1ccccc1 | 0.138 | -0.0602 (inactive) | 0.94 (inactive) | 0.171 (inactive) | 3.18 | -0.799 (inactive) | 0.539 | -0.218 | 0.12 | 0.0478 |
| O=C1OCC=C[C@H]2OC34C=CCN(CCN5CCOCC5)C(=O)[C@H]3N(CCO)C(=O)[C@@H]4[C@@H]12 (stereo not given in full) | 1.15 | -0.674 (inactive) | -0.537 (inactive) | -0.12 (inactive) | 0.431 | -0.653 (inactive) | -0.417 | 0.928 | 0.534 | -0.139 |
| COC(=O)[C@@]1(Cc2ccc(OC)cc2)[C@H]2c3cc(C(=O)N4CCCC4)n(CCCNc4ncc(C(F)(F)F)cc4Cl)c3C[C@H]2CN1C(=O)c1ccccc1 | 0.0457 | -0.496 (inactive) | 1.11 (inactive) | 1.35 (inactive) | 1.8 | -0.537 (inactive) | 0.987 | 0.341 | 0.656 | 0.939 |
| NCCCCCCNC(=O)[C@H]1C[C@H]2C(=O)N[C@@H](Cc3ccccc3)C(=O)N2[C@H]1c1cccc(OCCO)c1 | 0.753 | 0.106 (inactive) | 0.269 (inactive) | -0.689 (inactive) | 1.66 | 0.524 (inactive) | 0.255 | 0.337 | 0.347 | 0.0562 |
| C=CCNC(=O)[C@@H]1[C@H]2C(=O)O[C@H](c3ccccc3)[C@H](c3ccccc3)N2[C@H](c2ccc(OCCO)cc2)[C@@]12C(=O)N(C(=O)OCCOC)c1ccc(C#CCC(C(=O)OC)C(=O)OC)cc12 | 1.54 | 1.05 (inactive) | 0.552 (inactive) | 5.79 (inactive) | 2.39 | -0.0236 (inactive) | 0.0398 | 1.18 | 1.03 | 0.23 |
| COC(=O)[C@@]1(Cc2ccccc2)[C@H]2c3cc(C(=O)N(C)C)n(CCc4c[nH]c5ccc(O)cc45)c3C[C@H]2CN1C(=O)c1ccccc1 | 0.937 | -1.09 (inactive) | 1.25 (inactive) | 0.405 (inactive) | 3.11 | 0.488 (inactive) | 0.583 | 0.626 | 0.751 | -0.0234 |
| CO[C@H]1O[C@H](CO)[C@@H](OC(=O)Nc2ccc(Br)cc2)[C@@H]2OC(=O)[C@H](Cc3cccc(Br)c3)C/C=C/C[C@@H](Cc3cccc(Br)c3)C(=O)O[C@@H]12 | 0.0859 | -0.163 (inactive) | -2.81 (inactive) | 30.3 (active) | 0.763 | 1.26 (inactive) | -0.112 | 0.594 | 0.911 | -0.0828 |
| COCC(=C=CC[C@H](O)c1ccccc1OCCO)CCO | 0.43 | -0.594 (inactive) | -0.5 (inactive) | -0.127 (inactive) | 1.8 | 0.309 (inactive) | 0.0041 | 0.698 | 0.318 | -0.1 |
| C=C(CCCC)/C(=C/C[C@H](OC(=O)c1ccncc1)c1ccc(OCCO)cc1)c1cc(C(=O)OC)ccc1OC | 0.834 | 0.992 (inactive) | -0.78 (inactive) | -0.676 (inactive) | 1.27 | 0.987 (inactive) | -0.187 | -0.395 | -0.0191 | 0.689 |
| O=C1[C@H]2C=C(I)[C@H](C[C@@H]2OCCCCO)[C@@]12CO2 | 0.9 | -1.04 (inactive) | -0.983 (inactive) | 0.0593 (inactive) | 0.512 | -1.09 (inactive) | -0.0534 | 0.573 | 0.186 | -0.165 |
| CC1CC/C=C\[C@H]2OC34C=CCN(c5ccc6ccccc6c5)C(=O)[C@H]3N(CCO)C(=O)[C@@H]4C2C(=O)O1 (stereo not given in full) | 0.229 | -0.646 (inactive) | -1.4 (inactive) | -0.764 (inactive) | 2.07 | 0.764 (inactive) | 0.314 | -1.11 | 0.521 | -0.123 |
| CC(C)CNC(=O)[C@@]1(Cc2ccccc2I)c2ccccc2C(=O)N(Cc2ccccc2C(F)(F)F)[C@H]1c1ccc(CO)cc1 | 1.15 | -0.618 (inactive) | -0.0802 (inactive) | -0.403 (inactive) | 1.6 | 0.164 (inactive) | -0.101 | -0.518 | -0.771 | -0.201 |
| C#CCN1[C@@H](Cc2ccc(O)cc2)C(=O)O[C@H](Cc2ccccc2)[C@@H]1/C=C/C1CC1 | -0.193 | -0.257 (inactive) | -4.95 (inactive) | 1.09 (inactive) | 0.602 | -0.495 (inactive) | -0.144 | -0.204 | -0.139 | -0.0081 |
| COCCOC(=O)N1C(=O)[C@@]2(c3cc(C#CC4=CCCCC4)ccc31)[C@H](C(N)=O)[C@H]1C(=O)O[C@H](c3ccccc3)[C@H](c3ccccc3)N1[C@@H]2c1ccc(O)cc1 | 1.55 | -1.59 (inactive) | -0.638 (inactive) | 0.0591 (inactive) | 3.06 | 0.573 (inactive) | 0.725 | 0.735 | 1.13 | 0.0038 |
| COC(=O)[C@@]1(Cc2ccc(OC)cc2)[C@H]2c3cc(C(=O)N4CCCC4)n(CCc4ccc(O)c(O)c4)c3C[C@H]2CN1C(=O)c1ccccc1 | -0.445 | -0.087 (inactive) | 0.208 (inactive) | 0.751 (inactive) | 3.62 | -0.765 (inactive) | 0.491 | -0.17 | -0.122 | 0.212 |
| NC(=O)N1C(=O)C2C(C1=O)C1C=C(CCCO)C2C(C2CC2)N1Cc1cc2c(cc1Br)OCO2 (stereo not given) | -0.918 | -1.07 (inactive) | -0.435 (inactive) | -1.22 (inactive) | 1.36 | -0.331 (inactive) | -0.0778 | -0.0543 | 0.325 | -0.13 |
| CCCCC(=C=CC[C@H](O)c1cccc(OCCO)c1)C[C@H](O)c1ccccn1 | 0.483 | -1.2 (inactive) | -1.12 (inactive) | -1.68 (inactive) | -0.639 | 1.34 (inactive) | -0.165 | 0.395 | -0.153 | -0.13 |
| CC(C)NC(=O)[C@@]1(Cc2ccccc2I)c2ccccc2C(=O)N(Cc2ccccc2Cl)[C@H]1c1ccc(CO)cc1 | 1.51 | 1.14 (inactive) | -0.199 (inactive) | 1.39 (inactive) | 2.59 | -0.406 (inactive) | -0.0441 | 0.607 | 1.08 | -0.0181 |
| O=C1C2C=CC(C(O)c3ccc(F)cc3)N(Nc3ccc([N+](=O)[O-])cc3)C2C(=O)N1c1ccccc1 (stereo not given) | 1.35 | 0.099 (inactive) | 1.75 (inactive) | 1.96 (inactive) | 3.27 | -0.848 (inactive) | 0.187 | 0.257 | 1.1 | -0.0435 |
